Laboratory results as given in PubChem BioAssay AID624330 (Southern Research Specialized Biocontainment Screening …, 2012).
Screen size: about 340,000 compounds; about 2,100 (0.62%) were called active.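 Rule for the calls: active = first-screen hits whose inhibition reached a set limit at any dose in the follow-up dose series; inconclusive = inhibition above the set first-screen limit but never retested; inactive = the rest.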 These entries were drawn from the full list. Results with a measured potency or affinity are listed apart.

The molecules below were run against Rac GTPase-activating protein 1 (Homo sapiens) (UniProt Q9H0H5) (assay: MgcRacGAP GTPase-activating activity inhibitors, confirmation, biochemical, ADP Hunter fluorescence, primary and confirmatory (AID 624330;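 note: fluorescence reports GDP produced by GAP-driven GTP hydrolysis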)). Conditions: MgcRacGAP-stimulated Rac1 GTP hydrolysis, at 30 µM, stronger effect = higher value, GST-tagged Rac1 F28L mutant substrate.
Rac GTPase-activating protein 1 (Homo sapiens), sequence (Q9H0H5 whole entry, looked up): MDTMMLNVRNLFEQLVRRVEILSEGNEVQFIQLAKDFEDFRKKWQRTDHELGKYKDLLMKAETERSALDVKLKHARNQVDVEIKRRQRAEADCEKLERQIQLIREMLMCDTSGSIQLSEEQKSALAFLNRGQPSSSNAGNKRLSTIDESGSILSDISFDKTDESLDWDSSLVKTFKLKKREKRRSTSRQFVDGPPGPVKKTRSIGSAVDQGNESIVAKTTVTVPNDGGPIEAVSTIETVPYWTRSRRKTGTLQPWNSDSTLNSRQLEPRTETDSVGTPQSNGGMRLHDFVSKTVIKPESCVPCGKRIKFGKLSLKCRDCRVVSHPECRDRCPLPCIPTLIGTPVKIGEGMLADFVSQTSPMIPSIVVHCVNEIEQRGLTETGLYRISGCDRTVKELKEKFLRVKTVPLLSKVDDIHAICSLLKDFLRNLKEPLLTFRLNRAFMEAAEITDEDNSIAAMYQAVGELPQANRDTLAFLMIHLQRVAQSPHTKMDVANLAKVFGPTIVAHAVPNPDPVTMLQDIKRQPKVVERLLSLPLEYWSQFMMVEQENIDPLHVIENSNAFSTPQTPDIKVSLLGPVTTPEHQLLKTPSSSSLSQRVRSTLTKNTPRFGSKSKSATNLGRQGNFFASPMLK

inhibition, inactive:
Cc1ccc(C(CNS(=O)(=O)c2ccc(F)cc2)N2CCN(C)CC2)cc1 (configuration not stated) 3.73%
C#CCOCCOCCOCCNc1nc(N2CCN(C(=O)[C@H]([C@@H](C)O)n3cc(CCCCN)nn3)CC2)nc(N2CCN(C(=O)[C@H](C)n3cc(CCCN=C(N)N)nn3)CC2)n1 6.19%
CCOc1ncccc1C(=O)OCC(=O)c1ccc(OC)c(OC)c1 2%
COc1cccc(CN2CCC(N(CCc3ccccc3)Cc3ccccc3)CC2)c1OC 22.3%
CCCN1CCC(N(CCc2ccccc2)Cc2ccccc2)CC1 -10%
CSc1nnc(-c2ccc(S(=O)(=O)N3CCCCC3)cc2)o1 1%
CCC(C)c1ccccc1NC(=O)C(C)OC(=O)c1ccco1 (configuration not stated) 1.05%
O=c1c(Cc2c(F)cccc2Cl)c(O)ccn1CC1CCCO1 (configuration not stated) -2.7%
CCOC(=O)CCc1c(C)nc2cc(-c3ccc(Cl)cc3)[nH]n2c1=O -6.3%
O=C(CCNC(=O)c1ccco1)Nc1ccc(SC(F)F)cc1 -1.92%
O=C(CSc1nnnn1C1CC1)N1CCN(c2cccc(Cl)c2)CC1 6.11%
COc1ccc(N2CCN(C(=O)CSc3nnc(C4CC4)n3C3CC3)CC2)cc1 24.3%
COc1ccc(N2CCN(C(=O)CSc3nnnn3C3CC3)CC2)cc1 16.6%
Cc1nnc(SCC(=O)N2CCN(c3ccccc3)CC2)n1C1CC1 5.61%
C[C@@H]1[C@H]2CCCC[C@H]2CN(C(=O)OC(C)(C)C)[C@@H]1CC(=O)c1ccccc1 12.5%
COc1ccc(CN2CCS(=O)(=O)CC2)cc1OC -1.72%
CCOC(=O)C1CCCN(S(=O)(=O)c2ccc(Cl)nc2)C1 (configuration not stated) 0.62%
CCC(=O)c1ccccc1OCCN1C(=O)NC(C)(C)C1=O 3.57%
Fc1ccccc1CNCc1ccc2c(c1)OCO2 6.19%
Cc1ccccc1CNCc1ccc2c(c1)OCO2 25.3%
Clc1ccccc1CNCc1ccncc1 -5.2%
Cc1ccc(CNCc2ccccc2Cl)cc1 3.27%
CC1=C(C(=O)NC(C)CCc2ccccc2)C2(CCC(C)CC2)OC1=O (configuration not stated) 9.85%
O=C(C[n+]1cccc(/C=N/O)c1)N(Cc1ccccc1)Cc1ccccc1 2.39%
COc1ccc(CCNC(=O)CSc2n[nH]c(N)n2)cc1 9.27%
Cc1csc(=O)n1CCC(=O)OCC(=O)Nc1ccc(S(N)(=O)=O)cc1 6.26%
O=C(CCN1C(=O)[C@@H]2Cc3ccccc3CN2C1=O)NCc1ccccc1Cl 13.7%
CCOc1ccc(S(=O)(=O)N2CCCC(C(=O)Nc3ccccc3)C2)cc1 (configuration not stated) 4.61%
CCc1ccc(NC(=O)COC(=O)/C(=C/c2ccccc2OC)c2ccccc2)cc1 -0.32%
CCN(CC)S(=O)(=O)c1ccc(NC(=O)COC(=O)CCc2cc(OC)c(OC)c(OC)c2)cc1 1.83%
COc1ccccc1/C=C(/C(=O)OCC(=O)Nc1ccccc1C)c1ccccc1 8.5%
COc1cc(CC(=O)OCC(=O)Nc2ccc3c(c2)OCO3)cc(OC)c1OC 12.4%
CCN(c1ccc(NC(=O)COC(=O)CCc2cc(OC)c(OC)c(OC)c2)cc1)C(C)C 14.8%
COc1cc(CC(=O)OCC(=O)Nc2ccc([N+](=O)[O-])cc2)cc(OC)c1OC 13.3%
COc1ccc(NC(C)=O)cc1C 16.4%
COCc1cc(C)n(CC(=O)Nc2ccc(N3CCOCC3)cc2)c(=O)c1C#N 1.03%
Nc1c(C(=O)c2cccs2)oc2ccccc12 6.17%
Cc1ccc(C(=O)OCc2nnc(-c3ccccc3)o2)o1 6.62%
COCCCn1c(=S)[nH]c2c(sc3ccccc32)c1=O 21%
O=c1c2ccccc2[nH]c(=S)n1CCCN1CCOCC1 4.66%
CCN(CC)S(=O)(=O)c1cc(C(=O)OCC(=O)Nc2ccc(-c3nc4ccc(C)cc4s3)cc2)ccc1F 4.33%
CC(=O)Nc1nc2c(s1)CCc1ccccc1-2 8.9%
COc1ccc2c(c1)-c1nc(NC(=O)c3cccs3)sc1CC2 8.83%
COc1ccc2c(c1)-c1nc(NC(=O)c3ccco3)sc1CC2 8.71%
Nc1nc2c(s1)COc1ccccc1-2 4.85%
O=S(=O)(c1ccc(NCc2ccccc2)cc1)N1CCOCC1 5.28%
CCc1ccc(N2CCN(C(=O)N3CCOCC3)CC2)cc1 7.01%
Cc1ccc(CNc2ccc(N3CCOCC3)c(C(=O)O)c2)s1 6.12%
c1cc(CNc2ccc(N3CCOCC3)cc2)ccn1 13.9%
CC(=O)c1ccc(N2CCN(C(=O)Nc3ccc(C(C)C)cc3)CC2)cc1 6.75%
CC(=O)N1CCN(c2ccc(NC(=O)c3ccc(Cl)cc3)cc2)CC1 4.31%
CCC(=O)N1CCN(c2ccc(NC(=O)COc3ccc(CC)cc3)cc2)CC1 3.4%
CC(=O)N1CCN(c2ccc(NCc3ccc(C)s3)cc2)CC1 30.4%
Cc1cc(=O)[nH]c(NN=C2C3CC4CC(C3)CC2C4)n1 -3.7%
CS(=O)(=O)NNC(=O)C1Cc2c(ccc3ccccc23)O1 (configuration not stated) 8.23%
CC1CCCC(C)N1CCNC(=O)Nc1ccc(Cl)cc1 (configuration not stated) 6.73%
COc1ccc(NC(=O)C2CCN(C(=O)[C@@H]3Cc4ccccc4CN3)CC2)cc1 -3.28%
O=C(OCc1ccccc1)/C(=C/c1cccc2ccccc12)NC(=O)c1ccccc1 4.32%
N#CC1=C(c2ccc(-c3ccccc3)cc2)COC1=O 7.38%
CCc1ccc(NC(=O)N2CCN(c3ccc(F)cc3)CC2)cc1 2.99%
CCc1ccc(NC2CC(=O)N(c3ccc(OC)cc3OC)C2=O)cc1 (configuration not stated) 4.67%
CC(=O)N1CCN(c2ccc(NC(=O)c3ccccc3)cc2)CC1 11.9%
COc1cccc(N2C(=O)CC(Nc3ccc(N4CCOCC4)cc3)C2=O)c1 (configuration not stated) 20.1%
CC(=O)N1CCN(c2ccc(NC(=O)c3ccc(F)cc3)cc2)CC1 13.2%
CC(C)c1ccc(C(=O)Nc2ccc(N3CCOCC3)cc2)cc1 7.63%
CC(=O)N1CCN(c2ccc(NC(=O)C(c3ccccc3)c3ccccc3)cc2)CC1 3.06%
CC(C)c1ccc(S(=O)(=O)Nc2ccc(N3CCOCC3)cc2)cc1 8.59%
O=C(CSc1nnc(-c2cccnc2)o1)Nc1ccc(F)cc1 13.2%
Clc1nc(-c2ccccc2)c2ccccc2n1 10.5%
CC(=O)c1cc(Cc2csc(C(C)=O)c2)cs1 1.28%
CN(C(=O)COC(=O)c1cccs1)c1c(N)n(Cc2ccccc2)c(=O)[nH]c1=O 4.09%
Cc1cc(=O)oc2c3c(cc(OCC(=O)NC(Cc4ccc(Cl)cc4)C(=O)O)c12)OC(C)(C)CC3 (configuration not stated) 6.3%
O=C(NCc1ccccc1)NC(=O)c1ccncc1 8.08%
O=C1NC(=S)NC1Cc1ccc(O)cc1 (configuration not stated) 7.3%
CCn1ccnc1CN1CCCCC1C(=O)Nc1ccc(Oc2cccnc2)cc1 (configuration not stated) 10.9%
Cc1cccc(CNc2ccc(S(=O)(=O)N3CCCCC3)cc2)c1 2.94%
CC(=O)N1CCN(c2ccc(NC(=O)c3cccc(C)c3)cc2)CC1 -9.43%
CC(=O)Nc1ccc(NCc2cccs2)cc1 31.6%
O=C1CC(Nc2ccccc2)C(=O)N1Cc1ccccc1 (configuration not stated) 7.76%
O=C(O)c1ccc(NCc2cccs2)cc1 -0.42%
O=C1CC(Nc2ccc(N3CCOCC3)cc2)C(=O)N1CCc1ccccc1 (configuration not stated) 14.7%
CC1CCN(Cc2cc(=O)oc3ccc(C(C)C)cc23)CC1 5.26%
O=S(=O)(N/N=C1\CC(c2ccccc2)Oc2ccccc21)c1ccccc1 (configuration not stated) -7.41%
COc1ccccc1CNC1CCN(Cc2ccccc2)CC1 -3.78%
Fc1ccc(CNC2CCN(Cc3ccccc3)CC2)cc1 -1.76%
Cc1cc(-c2ccccc2)nc(N/N=C/c2ccccc2F)n1 2.38%
Oc1ccc(/C=N/Nc2ccccc2)cc1 12.9%
Cc1cc(-c2ccccc2)nc(N/N=C/c2cccnc2)n1 3.86%
Cc1cc(-c2ccccc2)nc(N/N=C/c2ccccc2)n1 4.11%
COc1ccc(/C=N/Nc2nc(C)cc(-c3ccccc3)n2)cc1OC 11.1%
Cc1cc(-c2ccccc2)nc(N/N=C/c2ccc([N+](=O)[O-])cc2)n1 6.88%
C/C(=N\Nc1nc2ccccc2nc1C)c1ccccc1O -0.02%
COc1ccc(O)c(/C=N/Nc2nc(C)cc(-c3ccccc3)n2)c1 3.11%
CCOC(=O)CN1C(=O)S/C(=C/c2ccc(C)o2)C1=O 13.6%
O=C(CN(CC1CCCO1)C(=O)CCC(=O)Nc1nccs1)NCC1CCCO1 (configuration not stated) -9.34%
O=C1CCc2cc(S(=O)(=O)Nc3cccc(F)c3)cc3c2N1CC3 4.84%
O=C(NCC(c1cccs1)N1CCOCC1)c1cc(S(=O)(=O)N2CCOCC2)c(Cl)cc1Cl (configuration not stated) 2.31%
